# Data published in PubChem BioAssay AID430 (Sanford-Burnham Center for Chemical Genomics, 2006).
# Screen size: about 63,000 compounds; about 1,100 (1.7%) were called active. The full list was thinned out, with actives kept by preference. Potency and affinity values are given separately. Unmarked numbers belong to inactive results. Rule as the data show it: active = cytotoxicity above about 50%; inactive = the rest.
# Assay: HPDE-C7 pancreatic duct cell viability loss – fluorescence, HTS (AID 430);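 also: cells exposed to compound for 48 hours before viability readout; 0% = vehicle and 100% = reference cytotoxic drug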
# Settings: HPDE-C7 pancreatic duct cells viability, at 10 µM, stronger effect = higher value
row,Compound,cytotoxicity
1,Oc1cccc2ccc(Nc3ccccn3)nc12,119% (active)
2,O=C(Nc1cccc(Cl)c1N1CCCC1)c1ccc(Br)o1,75% (active)
3,Cc1cccc(Nc2nc(NC(C)C)nc(Oc3ccc(=O)n(C)n3)n2)c1,-11.3%
4,COCCCN1C(=O)c2[nH]nc(-c3ccccc3O)c2C1c1ccc(Cl)cc1 (stereo not drawn),67.3% (active)
5,COc1ccc(-c2ccc(SCC(=O)NCc3ccco3)nn2)cc1OC,7.2%
6,CCN(CCO)C(=O)C12CCC(C)(C(=O)C1)C2(C)C (stereo not drawn),5.2%
7,CCC(c1nnnn1Cc1ccccc1)N(Cc1ccco1)Cc1cc2cc(OC)ccc2[nH]c1=O (stereo not drawn),18%
8,CCc1ccc2[nH]c(=O)c(C(c3nnnn3CCOC)N3CCN(c4ccccc4F)CC3)cc2c1 (stereo not drawn),-22%
9,CC1=C(C#N)C(c2cn(-c3ccccc3)nc2-c2cccs2)C(C#N)=C(C)N1,41.2%
10,C=CCn1c(SCC(=O)N2CCN(C(=O)c3ccco3)CC2)nc2sc(CC)cc2c1=O,-4.1%
11,Cc1sc2ncnc(SCc3ccco3)c2c1C,-13.2%
12,COc1ccc(-c2cn3cccnc3n2)cc1NC(=O)C1CCCC1,-13.7%
13,O=C(O)c1oc2ccc(Br)cc2c1-n1cccc1,57.8% (active)
14,N#CCCCN1C(=O)C(O)(CC(=O)c2ccc3c(c2)OCCO3)c2ccccc21 (stereo not drawn),-27.8%
15,COC(=O)c1[nH]c2c(c1C)C(=O)CC(c1ccc(C)cc1)C2 (stereo not drawn),1.7%
16,CCCn1c(=O)c(C(=O)NCc2ccccn2)c(O)c2ccccc21,-12.9%
17,O=C(O)CN1CCN(Cc2ccc(F)cc2Cl)C1=O,-10.1%
18,Cc1nn(-c2ccccc2)c2c1C(c1ccco1)C(C#N)=C(N)O2 (stereo not drawn),11.5%
19,S=C1SCN(CCN2CCOCC2)CN1Cc1ccccc1,60.6% (active)
20,Cc1cc(Cl)ccc1OCc1nc(-c2ccc(O)cc2)n[nH]1,77.3% (active)
21,COc1cc(NS(=O)(=O)c2ccc(C)cc2C)cc(OC)c1OC,37%
22,Cc1c(C(=O)OC2CCCC2)[nH]c2c1C(=O)CC(c1ccco1)C2 (stereo not drawn),79.3% (active)
23,CC(C)NC(=O)c1ccccc1NC(=O)CCS(=O)(=O)Cc1ccccc1,-16.4%
24,Fc1cccc(Cl)c1Cn1nnc(-c2ccc3c(c2)OCO3)n1,-6.1%

row,Compound,cytotoxicity
1,COc1ccc(-c2cc(C(=O)Nc3cc(C)n(Cc4ccc(Cl)cc4)n3)no2)cc1OC,6.9%
2,O=S(=O)(c1ccc(Br)s1)N1CCN(c2ccccc2)CC1,-10.8%
3,Fc1cccc2sc(Nc3nnc(-c4ccco4)o3)nc12,53.7% (active)
4,CCOC(=O)c1ccccc1NC(=O)c1cccs1,-6%
5,COc1ccc(S(=O)(=O)N(CC(=O)O)c2ccc(C)cc2)cc1,-20.8%
6,CCc1nnc(NC(=O)c2ccc(S(=O)(=O)N(CC(C)C)CC(C)C)cc2)o1,48.8%
7,COc1ccc(C(=O)CSc2nnc(-c3ccccn3)n2Cc2ccco2)cc1,-5%
8,COc1ccc(Cc2nnc(SCC(=O)NCC3CCCO3)o2)cc1 (stereo not drawn),0.6%
9,COC(=O)c1ccc(CSc2nnc(NCc3ccccc3)s2)o1,-3.1%
10,Cc1ccc(-c2cc(-c3ccc(F)cc3)nc(N)c2C#N)o1,20.1%
11,COc1cccc(NC(=O)N2CCN(c3ccc(C(F)(F)F)cn3)CC2)c1,1%
12,CCOc1ccc(-n2nnnc2SCC(=O)c2ccccc2)cc1,59.8% (active)
13,CCN1C(=O)CC(N2CCC(C(=O)OC)CC2)C1=O (stereo not drawn),-6.2%
14,COc1ccc(CNC(=O)C2CC(c3cccc(OC)c3)=NO2)cc1 (stereo not drawn),36%
15,COc1ccc(NC(=O)CSc2nc3c(c(=O)n2-c2ccc(F)cc2)SCC3)cc1,14.2%
16,NC(=O)CSc1nnc(Cn2c(=O)sc3ccccc32)n1-c1ccccc1,3.5%
17,COCCNC(=O)C(C)OC(=O)c1cc2occc2n1C (stereo not drawn),-3.5%
18,CC1=NC(Nc2nc(C)c3ccccc3n2)=NC(C)(C)C1,1.1%
19,CCOc1ccc(C(=O)COC(=O)CC)cc1,-1.4%
20,CCOc1ccc(-c2cc(CCCC(=O)NCc3cccnc3)no2)cc1,-0.4%
21,CCC(=O)N1CCN(CCN=CC2=C(O)CC(C)(C)CC2=O)CC1,5.7%
22,c1cncc(-c2nnc(SCc3nc4ccccc4[nH]3)o2)c1,-14.6%
23,CC(C)c1ccc(O)c(N)c1,6.8%
24,CCOC(=O)CSc1nc(C)cc(=O)[nH]1,1.4%
